# According to PubChem BioAssay (Tox21):
# Several values for one entry are separate records, joined by “and”; a condition that tells them apart may be missing. Equal values may be shown once. Inconclusive results are not listed. Activity calls are given as the source filed them. Calls follow the shape of the dose curve; as a rule, active = well fitted cell-killing curve with a large enough effect in the repeat runs; inconclusive = weak or mixed curves; inactive = flat fitted curve, though single readings scatter.
# Experiment: qHTS assay to identify small molecule antagonists of the estrogen receptor beta (ER-beta) signaling pathway - cell viability counter screen (AID 1259382); also: nearly all actives have a fitted effect of over 55% in size
# Conditions: ER-beta-UAS-bla HEK293T viability, CellTiter-Glo luminescence, 16 h; series mostly up to 92.4 µM; activity change, negative = cytotoxicity: at the top concentration
# Source text: U.S. Tox21 Program National Center for Advancing Translational Sciences [NCATS] NIH Chemical Genomics Center [NCGC] U.S. Environmental Protection Agency [EPA] National Institutes of Environmental Health Sciences [NIEHS] National Toxicology Program [NTP] U.S. Food and Drug Administration [FDA] Tox21 Assay Overview: Estrogen receptor (ER), a nuclear hormone receptor, plays an important role in development, metabolic homeostasis and reproduction. Two subtypes of ER, ER-alpha and ER-beta, have similar expression patterns with some uniqueness in both types. Endocrine disrupting chemicals (EDCs) and their interactions with steroid hormone receptors like ER causes disruption of normal endocrine function. To identify the compounds that inhibit ER signaling, an ER-beta-UAS-bla GripTite cell line (Life Technologies, Madison, WI, USA) containing a beta-lactamase reporter gene under the control of an UAS response element was used to screen Tox21 10K compound library. The cytotoxicity of the Tox21 compound library against the ER-beta-bla cell line was tested in parallel by measuring the cell viability using CellTiter-Glo assay in the same wells.
# Tox21 Assay Protocol Summary: ER-beta-UAS-bla HEK293T cells were dispensed at 2,000 cells/4 uL of assay medium containing 2% charcoal stripped FBS per well into black wall/clear-bottom 1536-well plates using a Multidrop Combi (ThermoFisher Scientific, Waltham, MA) dispenser. After the assay plates were incubated at a 37C and 5% CO2 for 6 hr, 23 nL of compounds dissolved in DMSO, positive controls or DMSO only was transferred to the assay plate by a Pintool station (Kalypsys, San Diego, CA), followed by addition of 1 uL (1nM as final concentration) of 17-beta-estradiol (E2) in assay medium using a Flying Reagent Dispenser (FRD, Aurora Discovery, San Diego, CA). The plates were incubated at 37C and 5% CO2 for 16 hr. Then 1 uL of LiveBLAzer B/G FRET substrate was added using a Flying Reagent Dispenser, the plates were incubated at room temperature for 2 hours, and fluorescence intensity was measured by an Envision plate reader (PerkinElmer, Shelton, CT). For cell viability readout that measures cytotoxicity, 4 uL/well of CellTiter-Glo reagent was added into the assay plates using a FRD. After 30 min incubation at room temperature, the luminescence intensity in the plates was measured using a ViewLux (PerkinElmer) plate reader.
# % is scaled to controls: 0 for no effect and ±100 for the full control effect; potency is read from the fitted curve at half-maximal effect.
SMILES,"activity change, negative = cytotoxicity",Potency
CC(C)CCOC(=O)/C=C/c1ccccc1,8.67% (inactive),
C=CC(=O)OCCOC(=O)C=C,17.3% (inactive),
O=C(Nc1ccc2c(O)c(N=Nc3ccc(N=Nc4ccc(S(=O)(=O)O)cc4)cc3)c(S(=O)(=O)O)cc2c1)c1ccccc1,-4.26% (inactive),
Clc1nnc(Cl)c2ccccc12,-4.63% (inactive),
Cc1cc(-c2ccc(N=Nc3cc(S(=O)(=O)O)c4ccccc4c3N)c(C)c2)ccc1N=Nc1cc(S(=O)(=O)O)c2ccccc2c1N,-15.5% (inactive),
O=C1CCc2cc(OCCCCc3nnnn3C3CCCCC3)ccc2N1,-8.57% [at 42.5 µM] (inactive),
Cc1ccc(C(C)C)cc2c(C)ccc1-2,2.17% [at 42.5 µM] (inactive),
OC12N=C(c3ccccc3)SC1Cc1cc(Cl)ccc12 (stereo not given),0.055% (inactive),
CC(=O)c1ccc(C(C)=O)cc1,-0.353% (inactive),
COc1ccc(NC(=O)CC(C)=O)cc1,-0.525% (inactive),
C#C[C@]1(O)CC[C@H]2[C@@H]3[C@H](C)CC4=C(CCC(=O)C4)[C@H]3CC[C@@]21C,-7.6% [at 42.5 µM] (inactive),
CC(C)(C)NSc1nc2ccccc2s1,0.448% (inactive),
O=[N+]([O-])c1cccc(C(F)(F)F)c1,0.563% (inactive),
C#C[C@]1(OC(C)=O)CC[C@H]2[C@@H]3CCC4=C[C@@H](OC(C)=O)CC[C@@H]4[C@H]3CC[C@@]21C,-28% [at 42.5 µM] (inactive),
COC(C)=O,-0.64% (inactive),
CCCNCCC,3.72% (inactive),
CCCCCCCCCCC[C@@H](C[C@@H]1OC(=O)[C@H]1CCCCCC)OC(=O)[C@H](CC(C)C)NC=O,-8.72% [at 42.5 µM] (inactive),
ClCCl,-3.44% (inactive),
COc1cc(S(=O)(=O)O)c(C)cc1N=Nc1c(O)ccc2cc(S(=O)(=O)O)ccc12,2.89% (inactive),
COC1=C(OC)C(=O)C(CCCCCCCCCCO)=C(C)C1=O,,23.7 µM (active)

SMILES,"activity change, negative = cytotoxicity",Potency
CCCCCCCCCCCCOCCOCCOCCOCCOCCOCCOCCOCCOCCO,,29.8 µM (active)
CC(C)(C)c1csc(-c2cc3cc(OCc4ccccc4CC(=O)O)ccc3o2)n1,,27.3 µM (active)
CC/C=C\CCCCCO,-2.22% (inactive),
C[Si](Cl)(c1ccccc1)c1ccccc1,-0.698% (inactive),
CN1CCC[C@@H]1CCO[C@](C)(c1ccccc1)c1ccc(Cl)cc1,,21.1 µM (active)
O=C(/C=C/c1ccccc1)OC/C=C/c1ccccc1,2.43% (inactive),
CC(=O)CC(=O)Nc1ccc(S(=O)(=O)O)cc1,3.29% (inactive),
CC(C(=O)O)c1ccc2c(c1)[nH]c1ccc(Cl)cc12 (stereo not given),-18.7% [at 42.5 µM] (inactive),
NC(=O)c1cccc([N+](=O)[O-])c1,-1.77% (inactive),
CCC(C)n1ncn(-c2ccc(N3CCN(c4ccc(OC[C@H]5CO[C@](Cn6cncn6)(c6ccc(Cl)cc6Cl)O5)cc4)CC3)cc2)c1=O (stereo not given in full),-17.4% [at 42.5 µM] (inactive),
CC1=Nc2ccccc2C1(C)C,-14.8% (inactive),
C=CC(=O)Nc1cc2c(Nc3ccc(F)c(Cl)c3)ncnc2cc1OCCCN1CCOCC1,-20.9% [at 42.5 µM] (inactive),
CCCC(=O)OCOC(=O)C1=C(C)NC(C)=C(C(=O)OC)C1c1cccc(Cl)c1Cl (stereo not given),0.85% [at 42.5 µM] (inactive),
O=C(O)[C@H](O)[C@@H](O)[C@H](O[C@@H]1O[C@H](CO)[C@H](O)[C@H](O)[C@H]1O)[C@H](O)CO,2.82% [at 42.5 µM] (inactive),
CCCC[P+](C)(CCCC)CCCC,-1.42% (inactive),
CC(=O)[C@H]1CC[C@H]2[C@@H]3CCC4=CC(=O)CC[C@]4(C)[C@H]3CC[C@]12C,,54.2 µM (active) and 61.1 µM (active)
CC1(C)CC(O)CC(C)(C)N1,3.25% (inactive),
CN(C)[C@@H](CCOc1cccc2ccccc12)c1ccccc1,,15 µM (active)
Cc1nc2n(c(=O)c1CCN1CCC(c3noc4cc(F)ccc34)CC1)CCCC2,-8.78% [at 42.5 µM] (inactive),
Cc1cccc(C(=O)O)c1O,-0.973% [at 42.5 µM] (inactive),
